Screening data (PubChem)
This is one part of a sample in which hits are shown more often than they occur.
GBA activity: modulators of human glucocerebrosidase; 1.1% of 48,000 active; P04062; purified enzyme, resorufin glucoside fluorescence (screen aimed at inhibitors), 20 min; Potency, µM; in the data active means potency below about 15 µM; inconclusive means mostly about 16 µM to 33 µM;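 further: the screen sought inhibitors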
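Wild-type enzyme at 0.2 nM final in 50mM citric acid/KH2PO4, 10mM sodium taurocholate, 0.01% tween-20, pH 5.9, with resorufin beta-D-glucopyranoside at 30 uM final. Compounds titrated, 20 min at RT, red fluorescence read; AC50 from titration.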
Casp7 inh: blocks human caspase-7 allosterically or competitively; recombinant caspase-7, Ac-DEVD-AFC fluorescence rate; Potency, µM (series often up to 57.5 µM), without a hit: top-dose activity change, negative = inhibition, hits mostly inhibitors; 0.02% of 75,000 active; AID 889; active means well fitted inhibition curve with a large enough effect in the main read-out, with a control signal flat, not every such curve was filed as active; inconclusive means small, poorly fitted or top-dose-only effect, or a change in a side signal; further: % of control where 0% means no effect
Caspase-1 inhib: allosteric or competitive inhibitors of human caspase-1 | P29466 | Caspase-1 enzyme, Ac-WEHD-AFC fluorogenic rate | Potency, µM (series often up to 57.5 µM), for the others: at the top dose activity change, negative = inhibition, most hits filed as inhibitors | 0.03% of 75,000 active | AID 900; active means well fitted inhibition curve with a large enough effect; inconclusive means small, poorly fitted or top-dose-only effect;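 further: plate controls were vehicle for no effect and no substrate for full effect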
* = called active by the depositor; ? = inconclusive; · = not tested or not shown; [ ] = remark or other dose. Potency means the concentration at half of the fitted maximal effect.

SMILES	GBA activity	Casp7 inh	Caspase-1 inhib
CC1(C)OC2CC3C4CC(F)C5=CC(=O)C=CC5(C)C4C(O)CC3(C)[C@]2(C(=O)CO)O1 (stereo partly specified)	·	1.5%	1.7%
COc1cccc(OC)c1C(=O)Nc1ccc(N2CCN(S(C)(=O)=O)CC2)cc1	>76.9	6.2%	-0.1%
Cc1cccc2c(=O)c(C(=O)N3CCCCCC3)c[nH]c12	6.46*	6.9%	0.3%
CC(=O)[C@@H]1[C@@H]2C(=O)N(c3ccc(F)c(Cl)c3)C(=O)[C@@H]2C2c3ccccc3C=CN21 (stereo partly specified)	>76.9	?	31.6µM*
O=C(c1ccco1)[C@@H]1[C@@H]2C(=O)N(c3ccc(F)cc3)C(=O)[C@@H]2C2c3ccccc3C=CN21 (stereo partly specified)	>76.9	12.6µM*	·
Cc1nc(N2CCOCC2)c2nc(-c3ccccc3)n(CCN3CCOCC3)c2n1	·	-2.3%	-1.1%
CCCn1c(=O)c(C(=O)Nc2ccccc2C(=O)OC)c(O)c2ccccc21	14.5*	-1.7%	-1.0%
O=C(c1ccco1)[C@@H]1[C@@H]2C(=O)N(c3ccc(Br)cc3)C(=O)[C@@H]2C2c3ccccc3C=CN21 (stereo partly specified)	>76.9	?	·
Oc1cc(O)c2c(c1)OC(c1cc(O)c(O)c(O)c1)C(O)C2 (stereo unspecified)	·	-8.7%	2.1%
O=C(NCCN1CCOCC1)c1cccc(Cl)c1	?	-0.5%	1.2%
CCOC(=O)c1ccccc1NC(=O)c1c(O)c2ccccc2n(CC)c1=O	·	4.2%	0.4%
CCN1CCN(CC(O)COc2cccc(OC)c2)CC1 (stereo unspecified)	>76.9	-1.4%	2.0%
Cc1ccc(C)c(OCCCC(=O)Nc2ccc(N3CCOCC3)cc2)c1	>76.9	-0.1%	0.6%
COc1ccccc1CNc1cc(-c2ccccc2C)ncn1	·	-5.1%	-1.5%
COc1ccc(NC(=O)CN2CCN(CC(=O)Nc3ccccc3Cl)CC2)cc1Cl	·	-2.2%	-0.3%
O=C(NCCc1c[nH]c2ccccc12)[C@H]1C[C@@H]1[C@H](NP(=O)(c1ccccc1)c1ccccc1)c1ccccc1	·	-3.3%	-4.5%
COCCCNC(=O)CCC(=O)Nc1ccc2nc(N3CCOCC3)cc(C)c2c1	6.8*	0.0%	3.0%
O=C(Nc1cccc(OC(=O)c2ccco2)c1)c1ccco1	>76.9	0.9%	2.7%
COC(=O)c1cc(OC)c(=O)c2c(OC)c(OC)ccc2c1	·	-0.4%	-3.4%
O=C(NCCN1CCOCC1)NC1(C(F)(F)F)Oc2ccc(Cl)cc2O1 (stereo unspecified)	9.78*	0.5%	1.0%
CCOC(=O)C1CCCN(C(=O)CCC(=O)Nc2ccc3nc(N4CCOCC4)cc(C)c3c2)C1 (stereo unspecified)	2.59*	-2.6%	-2.2%
C[Si](C)(C)C#Cc1ccccc1NC(=S)Nc1ccccc1	·	-3.0%	-3.3%
O=C(CN1CCCC1)Nc1ccc(NC(=O)Nc2ccccc2Cl)cc1	12.7*	-0.1%	-0.3%
C=CCn1c(-c2c[nH]c3ccccc23)n[nH]c1=S	>76.9	-0.1%	-1.1%
Cc1ccccc1-c1ccc2ncnc(NCc3cccs3)c2c1	·	15.8µM*	?
SMILES	GBA activity	Casp7 inh	Caspase-1 inhib
O=C(CCCc1ccc(-c2ccccc2F)cc1)Nc1ccc(O)cc1	·	-4.9%	-4.7%
N#CC1=C(N)C(C#N)(C#N)[C@H](c2ccncc2)[C@H]2CC3(CC=C12)OCCO3	>76.9	-7.3%	-11.5%
CN(C)CC[C@H](c1ccc(Br)cc1)c1ccccn1	·	1.4%[25.7 µM]	-0.1%[25.7 µM]
Cc1cc(N2CCOCC2)nc2ccc(NC(=O)C3CCC(C)CC3)cc12 (stereo unspecified)	0.0606*	-1.6%	-1.6%
CCSc1nnc(NC(=O)c2ccc(C)o2)s1	>76.9	2.0%	0.1%
CCN1C(=O)[C@H]2[C@H]3[C@H](O)[C@H](O)C/C(=N/O[C@@H](C)c4cn([C@H](CO)Cc5ccccc5)nn4)[C@@H]3CC[C@@H]2C1=O	·	1.6%[11.5 µM]	-3.0%[11.5 µM]
O=C(Nc1ccc(N2CCOCC2)cc1)C1CC1	>76.9	0.0%	-0.9%
Cc1noc(C)c1-c1nc(NCc2cccs2)c2ccccc2n1	·	-8.1%	-2.6%
CCOC(=O)C1CCCN(C(=O)N2CCOCC2)C1 (stereo unspecified)	·	-0.2%	-1.4%
O=C1OC2(c3ccc(O)cc3Oc3cc(O)ccc32)c2c1c(-c1ccccc1)c(-c1ccccc1)c(-c1ccccc1)c2-c1ccccc1	·	-0.4%[11.5 µM]	3.0%[11.5 µM]
COc1ccc(Br)cc1C(=O)Nc1ccc(N2CCN(S(C)(=O)=O)CC2)cc1	11.7*	-9.5%	-6.6%
Cc1ccc(C2C3CSCC=C3C(C#N)=C(N)C2(C#N)C#N)cc1 (stereo unspecified)	11.8*	-28.5%	?
CCSc1nnc(NC(=O)c2cc(C)oc2C)s1	10.9*	0.9%	-1.0%
COC(=O)C1=C(C)[C@@H](O)[C@@H](C)[C@H](c2c(OC)c(OC)c(C)c(OC)c2OC)O1	·	-0.7%[11.5 µM]	?
CC(C)(C)OC(=O)[C@H]([C@@H]1N[C@@H](C(=O)O)C(C)(C)S1)N1C(=O)c2ccccc2C1=O	·	-1.8%[11.5 µM]	1.4%[11.5 µM]
CC12C=C(/C=C/CCc3ccco3)C(C)(C1)C(CCc1ccco1)CC2=O (stereo unspecified)	·	-1.9%[11.5 µM]	?
CCn1c(-c2c[nH]c3ccccc23)n[nH]c1=S	10.8*	-0.6%	-5.5%
N#[N+]c1ccc(Nc2ccccc2)cc1	·	-0.5%[11.5 µM]	0.9%[11.5 µM]
O=C1NC(=O)[C@@H]2C3c4ccccc4C=CN3[C@H](C(=O)c3cccs3)[C@H]12 (stereo partly specified)	>76.9	?	·
CCCCNC(=O)CCC(=O)Nc1ccc2nc(N3CCOCC3)cc(C)c2c1	3.76*	-2.3%	-4.1%
COc1cccc(OCC(O)CN(CCO)Cc2ccccc2)c1 (stereo unspecified)	13.2*	-0.4%	2.3%
CCN1CCN(c2cc(C)c3cc(NC(=O)c4ccncc4)ccc3n2)CC1	·	-3.4%	-5.8%
Cc1ccccc1C(=O)N1CCCN(C(=O)c2ccccc2C)CC1	>76.9	-4.2%	0.4%
CC(C)=C1C2C=CC1C1C(=O)N(c3ccc4c(c3)OCO4)C(=O)C21 (stereo unspecified)	·	-2.6%	1.4%
N#C[C@@H]1[C@@H]2C(=O)N(c3ccc4c(c3)OCCO4)C(=O)[C@@H]2C2c3ccccc3C=CN21 (stereo partly specified)	>76.9	?	31.6µM*
SMILES	GBA activity	Casp7 inh	Caspase-1 inhib
CCN1CCN(c2cc(C)c3cc(NC(=O)c4ccc(Br)o4)ccc3n2)CC1	5.06*	-0.9%	-1.7%
CCn1nc(C(=O)OCC(=O)c2cc(C)n(Cc3cccs3)c2C)c2ccccc2c1=O	>76.9	5.4%	-3.1%
O=C(c1ccncc1)N1CCC[C@@]2(CCN(c3ccccn3)C2)C1	·	-1.0%	-3.0%
Cc1cc(N2CCN(C)CC2)nc2ccc(NC(=O)CCC(=O)NCCC3=CCCCC3)cc12	?	-0.3%	-3.3%
CCCCC(CC)CNCC(CC)CCCC (stereo unspecified)	·	0.9%	1.3%
CC(C)Oc1cccc(C(=O)Nc2ccc(NC(=O)c3ccco3)cc2)c1	11.2*	0.4%	-3.4%
CN(C)Cc1ccccc1-c1ccc2ncnc(NCc3cccs3)c2c1	·	0.4%	-0.7%
Cc1cc(C(=O)COC(=O)c2ccc3c(c2)OCO3)c(C)n1Cc1cccs1	14*	-2.5%	-3.9%
